Values joined by “and” are separate entries in the source; they are usually repeats but may differ in a detail not shown here. Equal values may be shown once. Inconclusive results are not listed. A call without a number means that no potency is given here. Active and inactive are the calls of the source. The call rests on the fitted dose curve; in most records, active means well fitted curve in the direction sought with a large enough effect; inconclusive means small, poorly fitted or top-dose-only effect, or another doubt; inactive means no such curve, though single readings can be large; an effect the other way counts as inactive or inconclusive.
Assays:
[1] = Viability qHTS for spleen associated tyrosine kinase inhibitor (SYKi) naive MV4-11 cells (AID 1963823); details: MV4-11 AML viability, CellTiter-Glo luminescence, 72 h; series mostly up to 45 µM; further: nearly all actives have a fitted effect of over 40% in size
In short: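 Viability of MV4-11 AML cells lacking prior SYK inhibitor exposure is scored by CellTiter-Glo luminescence following 72 hr compound incubation at 37 C, 5% CO2, seeded at 500 cells per well.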

[2] = Quantitative highthroughput screen to assess conditional lethalithy of NOMO1 cells grown in RPMI1640 with untreated serum (RPMI+s) (AID 1963876); details: NOMO1 AML cells in RPMI+serum, CellTiter-Glo viability, 48 h; series mostly up to 45.8 µM; further: nearly all actives have a fitted effect of over 35% in size
In short: (§1)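 Each medium arm—HPLM with 10% dialyzed FBS, or RPMI1640 with 5 mM glucose and 10% untreated or dialyzed FBS—was screened against an 11-point, 3-fold compound titration for 48 h at 37 °C, with CellTiter-Glo luminescence as endpoint.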

[3] = Quantitative highthroughput screen to assess conditional lethalithy of NOMO1 cells grown in RPMI1640 with dialyzed fetal bovine serum (RPMI+ds) (AID 1963877); details: NOMO1 in RPMI+dialyzed FBS viability, ATP luminescence, 48 h; series mostly up to 45.8 µM; further: nearly all actives have a fitted effect of over 30% in size
In short: as §1

[4] = Quantitative highthroughput screen to assess conditional lethalithy of NOMO1 cells grown in Human Plasma-Like Medium with dialyzed fetal bovine serum (HPLM+ds) (AID 1963878); details: NOMO1 AML cells in HPLM+ds, CellTiter-Glo viability, 48 h; series mostly up to 45.8 µM; further: nearly all actives have a fitted effect of over 35% in size
In short: as §1

[5] = Quantitative highthroughput screen to assess conditional lethalithy of P12 Ichikawa cells grown in Human Plasma-Like Medium with dialyzed fetal bovine serum (HPLM+ds) (AID 1963879); details: ATP luminescence, 48 h; Potency: viability; series mostly up to 45.8 µM; further: nearly all actives have a fitted effect of over 35% in size
In short: as §1

[6] = Quantitative highthroughput screen to assess conditional lethalithy of P12 Ichikawa cells grown in RPMI1640 with dialyzed fetal bovine serum (RPMI+ds) (AID 1963880); details: ATP luminescence, 48 h; Potency: P12-Ichikawa viability; series mostly up to 45.8 µM; further: nearly all actives have a fitted effect of over 35% in size
In short: as §1

[7] = Quantitative highthroughput screen to assess conditional lethalithy of P12 Ichikawa cells grown in RPMI1640 with untreated serum (RPMI+s) (AID 1963881); details: ATP luminescence, 48 h; Potency: viability; series mostly up to 45.8 µM; further: nearly all actives have a fitted effect of over 35% in size
In short: as §1

[8] = Quantitative highthroughput screen to assess conditional lethalithy of SEM cells grown in Human Plasma-Like Medium with dialyzed fetal bovine serum (HPLM+ds) (AID 1963882); details: SEM B-ALL cells in HPLM+ds, CellTiter-Glo viability, 48 h; series mostly up to 45.8 µM; further: nearly all actives have a fitted effect of over 35% in size
In short: as §1

[9] = Quantitative highthroughput screen to assess conditional lethalithy of SEM cells grown in RPMI1640 with unreated serum (RPMI+s) (AID 1963883); details: SEM B-ALL cells, CellTiter-Glo viability, 48 h; series mostly up to 45.8 µM; further: nearly all actives have a fitted effect of over 35% in size
In short: as §1

[10] = Quantitative highthroughput screen to assess conditional lethalithy of SEM cells grown in RPMI1640 with dialyzed fetal bovine serum (RPMI+ds) (AID 1963884); details: SEM B-ALL cells, RPMI+dialyzed FBS, CellTiter-Glo viability, 48 h; series mostly up to 45.8 µM; further: nearly all actives have a fitted effect of over 35% in size
In short: as §1

[11] = Cellular viability qHTS for adrenocortical cancer (ACC) cell line SW-13 (AID 1963989); details: SW-13 ACC cells viability, CellTiter-Glo, 48 h; activity (max response): stronger effect = lower value; further: nearly all actives have a fitted effect of over 65% in size;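 on activity (max response): cells grown in serum-free medium with ITS supplement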
In short: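 Viability was read as CellTiter-Glo luminescence after 48 h compound treatment (up to 46 uM final) of SW-13 cells grown serum-free; titration curves were fit with a four-parameter logistic model to give IC50 and efficacy.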

[12] = Cellular viability qHTS for adrenocortical cancer (ACC) cell line NCI-H295R (AID 1963990); details: CellTiter-Glo ATP luminescence, 48 h; series mostly up to 46.1 µM; further: nearly all actives have a fitted effect of over 60% in size
In short: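 CellTiter-Glo ATP luminescence, read 48 h after compound addition, measured viability of NCI-H295R adrenocortical cells grown serum-free with ITS. Final concentrations spanned up to 46 uM. Data normalized to DMSO and doxorubicin, fitted for IC50 and maximal response.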

[13] = Viability qHTS for spleen associated tyrosine kinase inhibitor (SYKi) drug resistant MV4-11 cells (AID 1963824); details: SYKi-resistant MV4-11 viability, CellTiter-Glo, 72 h; series mostly up to 45 µM; further: nearly all actives have a fitted effect of over 35% in size
In short: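 SYK-inhibitor-resistant MV4-11 AML cells were seeded at 500 per well onto compound and cultured 72 hours (37 °C, 5% CO2). CellTiter-Glo was then added, and after 10 min at room temperature, luminescence gave viability.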
Potency means the concentration at half of the fitted maximal effect.

SMILES | Potency [1] | Potency [2] | Potency [3] | Potency [4] | Potency [5] | Potency [6] | Potency [7] | Potency [8] | Potency [9] | Potency [10] | activity (max response) [11] | Potency [12] | Potency [13] | Potency [11]
CC(C)(N)c1ccc(-c2nc3ccccc3nc2-c2ccccc2)cc1 | 9200 nM (active) | 74.3 nM (active) | 83.3 nM (active) | 23.5 nM (active) | 23.5 nM (active) | 74.3 nM (active) | 93.5 nM (active) | 46.9 nM (active) | 14.8 nM (active) | 33.2 nM (active) | -5.56% (inactive) |  |  | 
C=C(c1ccc(C(=O)O)cc1)c1cc2c(cc1C)C(C)(C)CCC2(C)C | 468 nM (active) | inactive | 1050 nM (active) | 469 nM (active) | inactive | inactive | inactive | inactive | inactive | inactive | -0.298% (inactive) and -6.68% (inactive) | inactive |  | 
CC(C)(C#N)c1cc(Cn2cncn2)cc(C(C)(C)C#N)c1 | inactive | inactive | inactive | inactive | inactive | inactive | inactive | inactive | inactive | inactive | 5.22% (inactive) | inactive |  | 
CC1=NN(c2ccccc2)C(=O)C1 | 11900 nM (active) | inactive | inactive | inactive | inactive | inactive | inactive | inactive | inactive | inactive | 8.8% (inactive) and -4.32% (inactive) | inactive |  | 
CNC(=O)c1ccc2cc(C3(O)CCn4cncc43)ccc2c1 (stereo not drawn) | inactive | inactive | inactive | inactive | inactive | inactive | inactive |  | inactive | inactive | -3.07% (inactive) | inactive |  | 
NCCc1cnc[nH]1 | 13300 nM (active) | inactive | inactive | inactive | inactive | inactive | inactive | inactive |  |  | 7.56% (inactive) and -0.338% (inactive) | inactive |  | 
CC(=O)N1c2ccc(-c3ccc(C(=O)O)cc3)cc2[C@H](Nc2ccc(Cl)cc2)C[C@@H]1C | 52.5 nM (active) |  |  |  |  |  |  |  |  |  |  | 3980 nM (active) | 59 nM (active) | 
NC(=O)c1cccc(-c2cccc(OC(=O)NC3CCCCC3)c2)c1 | inactive | inactive | inactive | inactive | 332 nM (active) |  |  | inactive |  |  |  | inactive |  | 
Nc1cccc2c1CN(C1CCC(=O)NC1=O)C2=O (stereo not drawn) | 4220 nM (active) | inactive | inactive | inactive | inactive |  | inactive | inactive |  | inactive | -7.43% (inactive) | inactive |  | 
O=C(NCCS(=O)(=O)c1ccc(C(F)(F)F)cn1)c1ccc(Cl)cc1 | inactive | inactive | inactive | inactive | inactive | inactive | inactive |  | inactive | inactive | 0.68% (inactive) | inactive |  | 
C[C@](Cc1c[nH]c2ccccc12)(NC(=O)OC1C2CC3CC(C2)CC1C3)C(=O)NC[C@H](NC(=O)CCC(=O)O)c1ccccc1 (stereo partly drawn) | inactive | inactive | inactive | inactive | inactive | inactive | inactive | inactive | inactive |  | 0.678% (inactive) | inactive |  | 
Cc1ccc(C(=O)Nc2cccc(C(F)(F)F)c2)cc1Nc1nc(-c2cccnc2)nc2c1cnn2C | 8330 nM (active) | inactive | inactive | inactive | inactive | inactive | inactive |  |  |  |  |  |  | 2510 nM (active)

Source: PubChem BioAssay (NCATS)
